# Screen size: about 1,000 compounds; about 230 (23%) were called active. About 1% were inconclusive and are not listed. Some of the results follow. Potency and affinity values are given separately. Unmarked numbers belong to inactive results. The rule behind the calls is not given here.
# Target: Long-chain-fatty-acid--AMP ligase FadD28 (Mycobacterium tuberculosis (strain ATCC 25618 / H37Rv)) (UniProt P9WQ59)
# Assay: inhibitors of FadD28 bisubstrate probe binding, dose response, biochemical, fluorescence polarization, cherry-pick (AID 624273)
# Conditions: series mostly up to 50 µM; activity change, negative = inhibition: at the top concentration
# Sequence of Long-chain-fatty-acid--AMP ligase FadD28 (Mycobacterium tuberculosis (strain ATCC 25618 / H37Rv)) (P9WQ59 whole entry, looked up): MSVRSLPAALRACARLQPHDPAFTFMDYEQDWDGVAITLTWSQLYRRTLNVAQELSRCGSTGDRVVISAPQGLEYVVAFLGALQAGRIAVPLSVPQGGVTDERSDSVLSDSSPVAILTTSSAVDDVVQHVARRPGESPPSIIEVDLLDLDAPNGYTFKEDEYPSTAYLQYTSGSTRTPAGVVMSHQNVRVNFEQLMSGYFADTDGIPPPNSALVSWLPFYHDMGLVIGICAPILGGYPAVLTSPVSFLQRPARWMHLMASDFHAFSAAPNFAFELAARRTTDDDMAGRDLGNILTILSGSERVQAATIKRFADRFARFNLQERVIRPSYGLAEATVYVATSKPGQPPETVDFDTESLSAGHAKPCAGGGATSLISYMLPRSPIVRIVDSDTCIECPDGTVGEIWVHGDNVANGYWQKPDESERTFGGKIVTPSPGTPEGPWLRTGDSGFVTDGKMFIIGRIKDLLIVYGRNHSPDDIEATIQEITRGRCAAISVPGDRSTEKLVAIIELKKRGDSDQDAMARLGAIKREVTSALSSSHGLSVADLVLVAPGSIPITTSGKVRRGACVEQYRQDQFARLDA
row,Compound,"activity change, negative = inhibition [%]"
1,COc1ccc(NC(=O)Nc2ccc3c(c2)C(=O)N([C@@H](C)CO)C[C@@H](C)[C@@H](CN(C)S(=O)(=O)c2cccs2)O3)cc1,-15.6
2,O=C(NN=Cc1ccc(N(CCCl)CCCl)cc1)c1cccnc1,-10.7
3,CCN(CC)c1ccc(NC(=O)Nc2ccc(C(C)=O)cc2)cc1,-9.89
4,COc1ccc(Cl)cc1C(=O)Nn1c(-c2cccs2)nc2ccccc2c1=O,-10.4
5,O=C(Nc1ccc(F)cc1F)NC1CCCCCCC1,-10.6
6,CCOc1ccc(NC(=O)Cn2sc3nc(C)cc(C)c3c2=O)cc1,1.98
7,CCOc1ccc(N=C2SC(C(=O)Nc3ccccc3C#N)C(N)=C2C(=O)Nc2ccc(Cl)cc2)cc1 (stereo not drawn),-2.7
8,c1ccc(-c2cc(-c3ccccc3)on2)cc1,-4.78
9,CCCCC(=O)Nc1cc([N+](=O)[O-])ccc1Cl,-3.25
10,N#Cc1ccc(NCCc2ccccn2)c([N+](=O)[O-])c1,-4.35
11,CCS(=O)(=O)c1ncc(Cl)c(C(=O)Nc2ccc(S(=O)(=O)N3CCC(C)CC3)cc2)n1,-3.68
12,c1ccc2cc(OCCCn3ccnc3)ccc2c1,4.08
13,CC12CCC(C(=O)NCCCn3ccnc3)(OC1=O)C2(C)C (stereo not drawn),0.92
14,Cc1nn(CC(=O)NCc2ccco2)c(C)c1[N+](=O)[O-],-5.9
15,CC(C)(C)c1ccc(Cn2nnc3c(=O)[nH]c(C4CCCN(C(=O)c5cccs5)C4)nc32)cc1 (stereo not drawn),1.02
16,COc1ccc(N=C2NC(=O)/C(=C\C=C\c3ccco3)S2)cc1,-9.1
17,CCN(C(=O)c1cc(OC)c(OC)c(OC)c1)C1CCCCC1,-8.5
18,COc1ccc(C(C)=O)cc1COC(=O)c1cnc(C)cn1,-0.706
19,CCc1cccc2c(C(=O)COC(=O)c3ccccc3)c[nH]c12,-7.51
20,CCc1cccc2c(C(=O)COC(=O)[C@@H]3CC(O)CN3S(=O)(=O)c3ccccc3[N+](=O)[O-])c[nH]c12 (stereo partly drawn),-1.47
21,O=C(c1cc2cc(Br)ccc2oc1=O)N1CCCC1,-5.4
22,CC(C)CCOc1ccc(C(=O)N2CCCC2C(=O)O)cc1 (stereo not drawn),-7.21

row,Compound,"activity change, negative = inhibition [%]"
1,C[C@@H]1CN([C@H](C)CO)C(=O)c2cc(NC(=O)Nc3ccc(C(F)(F)F)cc3)ccc2O[C@H]1CN(C)S(=O)(=O)c1cccs1,-6.05
2,Cc1ccc(S(=O)(=O)Nc2ccc(O)c3ccccc23)c(C)c1,-15.6
3,Cc1noc(/C=C/N(C)C)c1S(=O)(=O)N1CCCC(C(=O)NC2CCCCC2C)C1 (stereo not drawn),-7.62
4,CCOC(=O)c1cccc(P(=O)(C(C)(C)C)C(C)(C)C)c1,1.89
5,C=CC(COCc1ccccc1)N(C(=O)OC(C)(C)C)S(=O)(=O)c1ccccc1Br (stereo not drawn),0.184
6,C=CCC12C=C(OC)C(=O)OC(OC)(C1O)[C@H](c1ccc3c(c1)OCO3)[C@H]2C (stereo partly drawn),-8.23
7,CCC1(CC)NC(=O)N(CC(=O)Nc2ccc(OCc3ccccc3)cc2)C1=O,-6.91
8,Cc1ccc(S(=O)(=O)NCC(=O)OCC(=O)N2CCN(C(=O)c3ccco3)CC2)cc1C,-6.55
9,CCc1cc(C(=O)O)c(NC(=O)C(c2ccccc2)c2ccccc2)s1,-0.982
10,CN1c2ccsc2C(O)=C(C(=S)Nc2ccc(F)c(Cl)c2)S1(=O)=O,-7.32
11,CC1(C)Cc2ccccc2C(=NCCCC(=O)O)N1,-2.17
12,Oc1c(Cl)cc(Cl)cc1/C=N/NC(=S)NC1CC2C=CC1C2 (stereo not drawn),-13.8
13,CCCSc1ncc(Cl)c(C(=O)Nc2ccc(S(=O)(=O)N3CC(C)OC(C)C3)cc2)n1 (stereo not drawn),-0.797
14,C=CCC[C@@H](Cc1ccc(F)cc1)C(=O)OC[C@@H](NC(=O)[C@@H](CC=C)CC(=O)N(CCO)Cc1ccccc1)c1ccccc1,2.84
15,O=C(Nc1ccccc1F)NC1CCCCCCC1,-18.2
16,COC(=O)CN(c1ccc(OC)cc1)S(=O)(=O)c1ccc(OC)c(OC)c1,0.952
17,COC(=O)C1=C(c2ccc3ccccc3c2)C[C@@H]2CC[C@H]1N2C(=O)N1CCC(O)CC1,-1.57
18,N=c1c(C(=O)NCc2ccco2)cc2c(=O)n3ccccc3nc2n1Cc1ccccc1,-1.35
19,COC(=O)CCC(=O)N1CCCC(CO)(Cc2ccccc2F)C1 (stereo not drawn),-0.525
20,O=C(O)C1Sc2[nH]c(=O)sc2C2c3ccc(O)cc3OC(=O)C12 (stereo not drawn),-16.8
21,O=C(NC(NC(=S)Nc1c(Cl)cccc1Cl)C(Cl)(Cl)Cl)OCc1ccccc1 (stereo not drawn),8.05
